From PubChem
Compounds with a hit are over-represented: about 1.7% of the library has one in this group of screens.
GLP-1R agonist – GLP-1 receptor (human) agonism. Potency, µM (series often up to 45.6 µM), hits mostly activators. 380,000 compounds, 0.007% hits. HEK293 GLP-1R CRE-luciferase, luminescence, 4-6 h; cells express a hypersensitive GLP-1R form. P43220
Target sequence (P43220 whole entry, looked up): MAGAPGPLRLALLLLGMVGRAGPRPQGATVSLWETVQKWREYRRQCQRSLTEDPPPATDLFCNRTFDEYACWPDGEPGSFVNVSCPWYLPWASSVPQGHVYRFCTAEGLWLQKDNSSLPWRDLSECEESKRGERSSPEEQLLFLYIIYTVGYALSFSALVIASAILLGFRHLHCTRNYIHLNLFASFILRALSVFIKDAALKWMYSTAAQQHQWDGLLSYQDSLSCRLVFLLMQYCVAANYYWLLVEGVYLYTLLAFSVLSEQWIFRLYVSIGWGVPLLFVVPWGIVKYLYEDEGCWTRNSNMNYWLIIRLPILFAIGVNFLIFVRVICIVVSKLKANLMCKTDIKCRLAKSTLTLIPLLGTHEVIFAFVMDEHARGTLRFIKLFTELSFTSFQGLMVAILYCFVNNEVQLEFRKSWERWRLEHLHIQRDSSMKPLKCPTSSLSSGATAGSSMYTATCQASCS
GLP-1R inv ag – acts as inverse agonist at human GLP-1 receptor | P43220 | 410,000 compounds, 1.6% hits | HEK293 GLP-1R CRE-luciferase, luminescence, 24 h; GLP-1R form is constitutively active | Potency, µM (doses to about 38.3 µM), hits mostly inhibitors | AID 624417; also: nearly all actives have a fitted effect of over 55% in size
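Inverse agonism was detected as reduced cAMP-driven luciferase luminescence after 24 h compound treatment. The cells were HEK293 clones expressing constitutively active human GLP-1R with the reporter. Reporter-only and GPR119 cell lines served as counterscreen controls.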
RGS4 inh – inhibitors of human regulator of G protein signaling 4. Transcreener GDP fluorescence polarization, RGS4-accelerated GTP hydrolysis. Potency, µM (series often up to 114 µM), usual class: inhibitors. 390,000 compounds, 0.039% hits; also: nearly all actives have a fitted effect of over 75% in size
Target sequence (P49798 whole entry, looked up): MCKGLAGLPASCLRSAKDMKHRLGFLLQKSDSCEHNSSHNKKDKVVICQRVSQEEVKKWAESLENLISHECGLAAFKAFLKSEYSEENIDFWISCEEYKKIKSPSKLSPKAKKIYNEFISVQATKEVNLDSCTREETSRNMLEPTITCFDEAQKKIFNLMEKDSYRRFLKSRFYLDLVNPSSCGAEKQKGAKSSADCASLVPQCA
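MLSMR compounds (23 nl, pin-transferred) preincubated 10 min at room temperature with a 500nM (2x) first reagent, then RGS4 at 900nM (2x) plus Transcreener GDP mix added; fluorescence polarization (620/688 nm) read before and after 90 min at 30 °C.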
PTHR1 ag – PTHR1 (human) receptor agonism | Q03431 | HEK293 GP2 PTHR1 cells, GloSensor cAMP luminescence, 1 h | Potency, µM (top dose mostly 115 µM), usual class: activators | 410,000 compounds, 0.075% hits | AID 743266; also: nearly all actives have a fitted effect of over 55% in size
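HEK-293-derived GP2 cells expressing PTHR1 and a GloSensor cAMP reporter, 3,000/well, plated overnight, given luciferin plus IBMX (each 0.5 mM as added) for 1 h at 37 °C, then compound for 1 h at 37 °C. Luminescence was read after 15 min at room temperature.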
GLP1R cytotox – cytotoxicity in counter-screen for GLP-1R inverse agonists | HEK293 cAMP-luciferase reporter cells, luminescence, 24 h | Potency, µM (series often up to 38.3 µM), usual class: inhibitors | 410,000 compounds, 0.13% hits | AID 624418;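 also: loss of luciferase light is scored as toxicity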
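To flag toxic compounds, the library was rerun on cells for 24 hr at 37 deg C and 5% CO2. Viability-linked luminescence was captured 12 min after adding luciferase detection reagent.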
Hits are given with their value; n = inactive; u = inconclusive; x = not tested or not shown. Calls follow the shape of the dose curve; as a rule, active = well fitted curve in the direction sought with a large enough effect; inconclusive = small, poorly fitted or top-dose-only effect, or another doubt; inactive = no such curve, though single readings can be large; an effect the other way counts as inactive or inconclusive.

SMILES	GLP-1R agonist	GLP-1R inv ag	RGS4 inh	PTHR1 ag	GLP1R cytotox
S=C(Nc1ccc(Cl)c(Cl)c1)NC1CCN(Cc2ccccc2)CC1	n	3.16µM	n	n	u
Cc1ccc(C(c2nnnn2Cc2ccccc2)N2CCN(Cc3ccncc3)CC2)cc1 (stereo not given)	x	x	n	x	x
CCCc1cnc2c(c1SCc1cccc(C)c1)c(=O)n(C)c(=O)n2C	x	n	n	n	n
Cc1ccc(NC(=S)N/N=C2/CCCCc3ccccc32)cc1	n	3.5µM	n	n	n
CC(C)c1ccc(NC(=O)c2cc(S(=O)(=O)NCCC3=CCCCC3)ccc2F)cc1	x	u	n	n	n
COc1ccc2nc(N(Cc3cccnc3)C(=O)C3CCCCC3)sc2c1	x	u	n	n	n
Cc1ccc(Nc2nccc(N(C)c3ccc4c(C)n(C)nc4c3)n2)cc1S(N)(=O)=O	n	x	x	x	x
Nc1ncnc2c1ncn2C1OC(COP(=O)(O)O)C(O)C1O (stereo not given)	n	n	n	n	n
CCn1c(CC(=O)Nc2ccc(F)cc2)nnc1SCC(=O)Nc1nncs1	n	n	n	n	n
COC(=O)c1ccc(Cn2c(SCC(=O)Nc3ccc(F)cc3)nc3ccccc32)cc1	x	n	n	n	n
Cc1c(O)ccc2c(CN3CCN(C/C=C/c4ccccc4)CC3)cc(=O)oc12	n	3.5µM	n	n	n
CSc1ncccc1C(=O)OCC(=O)NC1CC1	n	n	n	n	n
COc1ccc(NC(=O)C2C(c3ccccc3)C2(Cl)Cl)cc1 (stereo not given)	n	10µM	n	n	n
Cc1ccc(NC2=Nc3ccccc3N3C2=Nc2c(c(C)nn2-c2ccccc2)C3c2ccc(O)c(O)c2)cc1 (stereo not given)	n	11µM	n	n	n
O=C(NC1CC2CCC(C1)N2Cc1nnnn1Cc1ccco1)NC12CC3CC(CC(C3)C1)C2 (stereo not given)	n	10µM	n	n	n
CCc1ccc(OCC(=O)N(Cc2ccco2)Cc2ccccc2Cl)cc1	x	10µM	n	n	n
CN1CCCN(C(=O)c2cc(-c3cccc4ccccc34)nc3ccccc23)CC1	n	7.94µM	n	n	n
COc1ccc(C(=O)NC(C(=O)N2CCN(C/C=C/c3ccccc3)CC2)C(C)C)cc1 (stereo not given)	n	n	x	n	n
COc1cccc(NC(=O)Cc2csc(NC(=O)Nc3ccccc3OC)n2)c1	n	10µM	n	n	u
CCc1ccc(-n2nc3ccc(NC(=O)c4cc(Cl)c(OC)c(Cl)c4)cc3n2)cc1	n	n	n	n	n
CC(Nc1nc(-c2cccnc2)nc2ccccc12)c1ccccc1 (stereo not given)	n	u	x	n	n
CCc1ccc(C2CC(=O)c3c([nH]c(C(=O)OC4CCCCCC4)c3C)C2)cc1 (stereo not given)	x	n	n	n	n
Cc1cc(N)c2ccccc2[n+]1CCCCCCCCCC[n+]1c(C)cc(N)c2ccccc21	n	x	24µM	x	x
Cc1cccc(-n2cc(CN(C)Cc3nccn3C)c(-c3cccc(F)c3)n2)c1	n	u	n	n	u
COc1cc(NC(=O)CN2CCCN(S(=O)(=O)c3ccc(F)cc3)CC2)cc(OC)c1	x	n	n	n	n
SMILES	GLP-1R agonist	GLP-1R inv ag	RGS4 inh	PTHR1 ag	GLP1R cytotox
CN1CCN(NC(=O)c2cn(-c3ccccc3)nc2-c2cccc(Br)c2)CC1	n	3.2µM	u	n	u
O=C(C1=C[C@H](c2ccc(C(F)(F)F)cc2)C[C@H](OCc2ccc(CO)cc2)O1)N1CCN(Cc2ccc3c(c2)OCO3)CC1	n	10µM	n	n	n
CCOc1ccc(CCNC(=O)c2ccc(C)c(-n3cnc4cccnc43)c2)cc1	x	n	n	n	n
O=C(Nc1ccccc1Cl)N1CCCN(c2nc(-c3ccccc3)ns2)CC1	n	u	n	n	n
COc1cc2nc(N3CCNCC3)nc(N)c2cc1OC	n	n	n	n	u
O=C(c1ccc(N2CCCC2)c([N+](=O)[O-])c1)N1CCc2ccccc2C1	n	4.5µM	n	n	n
O=C(c1ccccc1)N1N=C(c2ccccc2)CC1c1ccccc1O (stereo not given)	n	11µM	u	n	n
COc1cccc(-c2cnc(C(O)c3ccc(C(C)(C)C)cc3)[nH]2)c1 (stereo not given)	n	u	x	n	n
CC(C)(C)C(=O)NC(Nc1cccc2cccnc12)C(Cl)(Cl)Cl (stereo not given)	n	5.01µM	n	n	n
CC[n+]1c(/C=C/C=C2/N(C)c3ccccc3C2(C)C)sc2ccccc21	x	x	21µM	x	x
O=C(Nc1ccc2c(c1)OCCO2)c1ccc(Cl)c(Cl)c1	n	n	n	n	n
CCCCCCC(=O)O[C@@H]1CC[C@H]2[C@@H]3CCc4cc(O)ccc4[C@H]3CC[C@]12C	n	x	x	x	x
CNC[C@@H]1Oc2ccc(NC(=O)Nc3c(C)noc3C)cc2CC(=O)N([C@H](C)CO)C[C@H]1C	n	n	n	n	n
CCOC(=O)C1(CCOc2ccccc2)CCN(Cc2cccc(OC)c2)CC1	n	11µM	n	n	n
O=[N+]([O-])c1ccc(Oc2ccc(N=C=S)cc2)cc1	n	x	x	x	x
CC(Nc1nc(N2CCNCC2)nc2ccccc12)c1ccccc1 (stereo not given)	n	11µM	n	n	u
CCCCN(CCCNC(=O)c1cc(Nc2cccc(SC)c2)nc2ccccc12)Cc1ccccc1	x	u	n	n	n
COc1ccc(-n2c(-c3ccc(C)cc3)cc3c2CC(C)(C)CC3=O)c(OC)c1	x	u	n	n	n
CCOc1ccc(CCN2C(=S)N([C@@H](CC(C)C)CN3CCCC3CN3C(=S)NC[C@@H]3Cc3ccc(O)cc3)C[C@@H]2CC(C)C)cc1 (stereo not given in full)	n	10µM	n	n	n
COc1cc(/C=N/NC(=S)NC2CC3C=CC2C3)cc(OC)c1OC (stereo not given)	n	u	n	n	u
COc1ccc(-c2nc(SCC(=O)Nc3ccccc3)c(-c3ccc(F)cc3)[nH]2)cc1OC	x	u	n	n	n
CN1CCN(NC(=O)c2cn(-c3ccccc3)nc2-c2cccs2)CC1	n	n	n	n	n
CCNC(=S)N/N=C(\C)c1cc2ccccc2o1	n	4.5µM	n	n	u
Cc1ccc(CSCCNC(=O)CCSc2ccccc2)cc1	n	10µM	n	n	n
Fc1ccc([C@@H]2Nc3ccccc3[C@@H]3C=CC[C@@H]32)cc1	x	n	n	n	n
CC1C(=O)N(Cc2ccc([N+](=O)[O-])cc2)c2ccccc2N1C(=O)c1c(F)cccc1F (stereo not given)	n	10µM	n	n	n
OCCNc1nc(Nc2ccc(Br)cc2)nc2ccccc12	n	2µM	n	n	n
C[C@@H]1CN([C@@H](C)CO)C(=O)c2cc(NC(=O)c3ccccc3)ccc2O[C@@H](C)CCCCO[C@@H]1CN(C)Cc1ccc(C(F)(F)F)cc1	n	11µM	x	n	n
Cc1ccnc(NC(=O)c2ccc(S(=O)(=O)N3CCCCCC3)cc2)c1	n	11.2µM	n	n	n
